Source: PubChem BioAssay (EPA / NIEHS)
Some compounds were tested as several samples or in several runs, with calls that do not always agree. Activity calls are given as the source filed them. The calls were made as follows: active = hit-call score of the fitted dose curve at least 0.9, where 1 is the maximum; inactive = score below 0.9.

Test: BSK_SAg_PBMCCytotoxicity: PBMC Cytotoxicity Assessment in the BioMAP Diversity Plus: SAg Assay (AID 2283093);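 also: fitted both ways against DMSO so a hit may be loss or gain of signal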
Details: primary human HUVEC with PBMC
Method: BSK_SAg is a cell-based, multiplexed-readout assay that uses umbilical vein endothelium and peripheral blood mononuclear cells, a human vascular primary cell co-culture, with measurements taken at 24 hours after chemical dosing in a 96-well plate.BSK_SAg_PBMCCytotoxicity is an assay component measured in the BSK_SAg assay. It measures Alamar blue related to cell death using Alamar Blue Reduction technology.Data from the assay component BSK_SAg_PBMCCytotoxicity was analyzed into 1 assay endpoint. This assay endpoint, BSK_SAg_PBMCCytotoxicity, was analyzed with bidirectional fitting relative to DMSO as the negative control and baseline of activity. Using a type of viability reporter, gain or loss-of-signal activity can be used to understand changes in the viability. Furthermore, this assay endpoint can be referred to as a secondary readout, because this assay has produced multiple assay endpoints where this one serves a viability function. To generalize the intended target to other relatable targets, this assay endpoint is annotated to the cell cycle intended target family, where the subfamily is cytotoxicity.
The levels of cell surface (or secreted, indicated by the prefix "s") biomarker endpoints were measured by ELISA. Overt cytotoxicity to cells in confluent adherent cultures (all systems other than the BT system) was assessed by measuring total protein levels using sulforhodamine B (SRB) staining in parallel cultures at the time of biomarker measurements, indicated as SRB endpoints. For proliferation assays for adherent cell types, individual cell types are cultured at sub-confluence and relative cell numbers quantified by SRB staining at time points optimized for each system (48 h: 3C and CASM3C systems; 72 h: BT and HDF3CGF systems; 96 h: SAg system). SRB was performed by staining cells with 0.1% SRB after fixation with 10% TCA and reading wells at 560 nm.Viability and proliferation of PBMC (T cells) was quantified by Alamar Blue reduction for the SAg and BT systems. For PBMC viability (referred to as PBMC Cytotoxicity within the assay endpoint names), cells were plated (75,000/well in a 96-well plate) and then chemical samples added for 1 h before addition of activators, SEB and TSST-1 (20 ng/mL final concentration each). Cells were incubated for 90 h. Then, Alamar Blue (20 uL/well) (Invitrogen, Cat DAL1100) was added for 6 h, and the plates were read with a fluorescence microplate reader at 546/580 nm (excitation/emission). For PBMC proliferation, cells were plated and activated as above but incubated for only 16 h prior to addition of Alamar Blue. Plates were read after 6 h.

| SMILES | outcome | AC50 |
| --- | --- | --- |
| O=C(Nc1ccccc1)Nc1cnns1 | inactive |  |
| CCOCN(C(=O)CCl)c1c(C)cccc1CC | inactive |  |
| CNC(=O)Oc1cccc(N=CN(C)C)c1 | inactive |  |
| CCC(C)(C)C(=O)OC1=C(c2ccc(Cl)cc2Cl)C(=O)OC12CCCCC2 |  | 26.5 µM (active) |
| OCCOc1ccccc1 | inactive |  |
| COc1cc(OC)nc(NC(=O)NS(=O)(=O)c2cc(NC=O)ccc2C(=O)N(C)C)n1 | inactive |  |
| CNC(=O)/C=C(\C)OP(=O)(OC)OC | inactive |  |
| COC(=O)c1ccccc1S(=O)(=O)NC(=O)Nc1nc(C)nc(OC)n1 |  | 15.5 µM (active) |
| COC(=O)c1ccccc1S(=O)(=O)NC(=O)N(C)c1nc(C)nc(OC)n1 | inactive |  |
| [2H]C1([2H])[n+]2ccccc2-c2cccc[n+]2C1([2H])[2H] | inactive |  |
| CNC(=O)Oc1ccccc1OC(C)C | inactive |  |
| O=C(NC(=O)c1c(F)cccc1F)Nc1ccc(OC(F)(F)C(F)OC(F)(F)F)c(Cl)c1 (stereo not given) |  | 8.44 µM (active) |
| N#CN | inactive |  |
| CC(C)(C)C(O)/C(=C\c1ccc(Cl)cc1Cl)n1cncn1 (stereo not given) | inactive |  |
| CC(C)(C)C(O)C(Oc1ccc(Cl)cc1)n1cncn1 (stereo not given) | inactive | 3.38 µM (active) |
| Cc1[nH]c(=O)n(C(C)(C)C)c(=O)c1Cl |  | 9.4 µM (active) |
| C#CCN1C(=O)COc2cc(F)c(N3C(=O)C4=C(CCCC4)C3=O)cc21 | inactive |  |
| O=[N+]([O-])/N=C1\NCCN1Cc1ccc(Cl)nc1 | inactive |  |
| CC[C@H](C)[C@H]1O[C@]2(C=C[C@@H]1C)C[C@@H]1C[C@@H](C/C=C(\C)[C@@H](O[C@H]3C[C@H](OC)[C@@H](O[C@H]4C[C@H](OC)[C@@H](O)[C@H](C)O4)[C@H](C)O3)[C@@H](C)/C=C/C=C3\CO[C@@H]4[C@H](O)C(C)=C[C@@H](C(=O)O1)[C@]34O)O2 (tested in a mixture with another compound) |  | 6.1 µM (active) |
| CCCN(CCOc1c(Cl)cc(Cl)cc1Cl)C(=O)n1ccnc1 |  | 20 µM (active) |

| SMILES | outcome | AC50 |
| --- | --- | --- |
| O=C1c2ccccc2C(=O)N1SC(Cl)(Cl)Cl | inactive |  |
| CC1(c2ccc(Oc3ccccc3)cc2)OC(=O)N(Nc2ccccc2)C1=O (stereo not given) | inactive |  |
| COP(=S)(OC)Oc1ccc(SC)c(C)c1 | inactive |  |
| O=C(O)C(F)(F)C(F)(F)C(F)(F)C(F)(F)C(F)(F)C(F)(F)C(F)(F)F | inactive |  |
| CCc1ccc(C(=O)NN(C(=O)c2cc(C)cc(C)c2)C(C)(C)C)cc1 | inactive |  |
| C[C@H]1[C@H](c2ccc(Cl)cc2)SC(=O)N1C(=O)NC1CCCCC1 | inactive |  |
| ClC1C(Cl)C(Cl)C(Cl)C(Cl)C1Cl (stereo not given) | inactive |  |
| CC(C)N(C(=O)COc1nnc(C(F)(F)F)s1)c1ccc(F)cc1 | inactive |  |
| CCN(CC)C(=O)SCc1ccc(Cl)cc1 | inactive |  |
| Clc1ccccc1-c1nnc(-c2ccccc2Cl)nn1 | inactive |  |
| CCOC1Oc2ccc(OS(C)(=O)=O)cc2C1(C)C (stereo not given) |  | 25.9 µM (active) |
| CCC(C)Nc1c([N+](=O)[O-])cc(C(C)(C)C)cc1[N+](=O)[O-] (stereo not given) |  | 31.9 µM (active) |
| CCS(=O)(=O)c1cccnc1S(=O)(=O)NC(=O)Nc1nc(OC)cc(OC)n1 | inactive |  |
| N#Cc1c(Cl)c(Cl)c(Cl)c(C#N)c1Cl |  | 1.4 µM (active) |
| O=S(=O)(O)C(F)(F)C(F)(F)C(F)(F)C(F)(F)C(F)(F)C(F)(F)C(F)(F)C(F)(F)F | inactive |  |
| COC(=O)c1ccccc1CS(=O)(=O)NC(=O)Nc1nc(OC)cc(OC)n1 | inactive |  |
| CC(C)OC(=O)Nc1cccc(Cl)c1 | inactive |  |
| Oc1ccc(Cl)cc1Cc1ccccc1 |  | 27.2 µM (active) [middle of 7 runs] |
| COP(=S)(OC)Oc1ccc([N+](=O)[O-])cc1 |  | 11.5 µM (active) |
